Reference: PubChem BioAssay (NCATS)
Unmarked numbers belong to inactive results. Calls come from the whole dose curve; as a rule, active = well fitted inhibition curve with a large enough effect; inconclusive = small, poorly fitted or top-dose-only effect; inactive = flat fitted curve, though single readings scatter.

tested on: Nanoluciferase (engineered Oplophorus gracilirostris luciferase); assay: Primary Nanoluciferase (NLuc) qHTS assay for identification of artifact compounds. (AID 1845222); details: NLuc-conditioned medium, Nano-Glo luminescence, 5 min; series mostly up to 54.1 µM; activity, negative = inhibition: at the top concentration;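 note: 0% = DMSO and -100% = no enzyme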
How it was run: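 Concentration-response data were obtained by luminescence after 5 min with Nano-Glo substrate at 1:100. The enzyme was diluted S16 NLuc-expressing cell medium, preincubated with compound for 15 min at RT. Curves were fitted with a 4-parameter Hill model.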

First: CC(C)(O)c1ccc2c(c1)C(O)CC1C(C)(C(=O)O)CCCC21C (centres undefined)
Second: C=C1CC2(C(=O)O)CC1CCC2C1(C)CCCC2(C)C(=O)OC(O)C21 (centres undefined)
The “activity, negative = inhibition” value of the first is lower: -0.391% for the first, 0% for the second.

Going from `CCC(=O)N[C@@H]1Cc2ccccc2[C@H](c2ccccc2)C1` to `O=C(O)[C@H]1CCCC[C@H]1C(=O)N1CCc2ccccc2[C@H]1CN1C(=O)c2ccccc2C1=O`, the “activity, negative = inhibition” value falls from -1.66% to -16.9%.

Going from `CC(=O)NCCCCn1c2c(c3ccccc31)C(=O)NCC2` to `C[C@H](NCc1ccc(OCc2ccccc2F)cc1)C(N)=O`, the “activity, negative = inhibition” value rises from 0.265% to 4.84%.

Going from `CC(C)C1=CCC(C)(O)C(OC2OC(CO)C(O)C(O)C2O)C1` (centres undefined) to `CC(C)C1(O[C@@H]2O[C@H](CO)[C@@H](O)[C@H](O)[C@H]2O)CC=C(CO)CC1` (some centres undefined), the “activity, negative = inhibition” value rises from -8.26% to -0.615%.

First: O=C(COc1ccc(Cl)cc1)NC1CCC(NC(=O)COc2ccc(Cl)cc2)CC1 (centres undefined)
Second: COC(=O)C1(Cc2ccc(O)cc2)OC(=O)C(OC)=C1c1ccc(O)cc1 (centres undefined)
The “activity, negative = inhibition” value of the first is higher: -3.67% for the first, -3.85% for the second.

Compared with `CC1(C)CC2C(O)C3=C(CC(C)(O)C2C1)C(=O)OC3O` (centres undefined), `CC1(C)O[C@@]2(C)CC[C@@H]1C[C@@H]2OC1OC(CO)C(O)C(O)C1O` (some centres undefined) is lower in “activity, negative = inhibition” value: 3.44% for the first, -4.58% for the second.

`COc1cccc2c1CCC[C@H]2CN(C)CCc1ccc2ccoc2c1` and `CC1(C)CCC(C)(C)c2cc3c(cc21)Sc1ccccc1N=C3c1ccc(C(=O)O)cc1` are the same in “activity, negative = inhibition” value: 0% for the first, 0% for the second.

Going from `C=C(C)[C@H]1C[C@@H](O)C(=C)CC[C@@H](O)C(=C)[C@@H](O)C1` to `CC(=O)c1c(O)cc2c(c1C)C(=O)CC(O)C2` (centres undefined), the “activity, negative = inhibition” value falls from 3.91% to -7.1%.

First: Cc1ncc([N+](=O)[O-])n1CC(O)CN1CCOCC1 (centres undefined)
Second: Cc1cn2c(N)c(Cl)cc(C(=O)NCC3CCN(CC(C)C)CC3)c2n1
The “activity, negative = inhibition” value of the first is lower: 0% for the first, 0.703% for the second.

First: Nc1ncnc2c1ncn2[C@H]1CCCO1
Second: O=C1NC(Cc2ccc(O)cc2)C(=O)N2CCCC12 (centres undefined)
The “activity, negative = inhibition” value of the first is lower: 0% for the first, 0.378% for the second.

Compared with `CC(=O)N1CCN(NC(=O)c2ccc(F)cc2)CC1`, `CC(C)(C)c1cc(CN2CCN(CC(O)c3ccc(Cl)cc3)CC2)cc(C(C)(C)C)c1O` (centres undefined) is lower in “activity, negative = inhibition” value: 3.97% for the first, -5.24% for the second.

Going from `CC[C@H](C)/C=C(C)/C=C/C(=O)Cc1cc(O)c(C)c(O)c1C=O` to `COc1c(C)c2c(c(O)c1C/C=C(\C)CC/C=C(\C)CCC(=O)O)C(=O)OC2`, the “activity, negative = inhibition” value falls from -1.47% to -7.31%.

With `O=C(c1ccccn1)c1cnn2c(-c3ccncc3)ccnc12` the “activity, negative = inhibition” value was -0.37%.

Going from `CC(=O)OC[C@@]12[C@H](O)C[C@@H](C)[C@]3(C[C@@H](c4ccoc4)OC3=O)[C@H]1C[C@H](O)C[C@]21CO1` to `CC(CO[C@@H]1O[C@H](COC(=O)/C=C/c2ccc(O)c(O)c2)[C@@H](O)[C@H](O)[C@H]1O)C1(O)COC(=O)C1` (some centres undefined), the “activity, negative = inhibition” value rises from -1.61% [at 25.7 µM] to 0.178% [at 25.7 µM].

Compared with `CC(C)C(=O)O[C@@H]1[C@@H](O)[C@@H](O[C@H]2O[C@H](CO)[C@@H](O)[C@H](O)[C@H]2O)O[C@H](CO)[C@H]1O`, `CCC(C)(O)C(O)C(=O)OCc1ccc(O[C@@H]2O[C@H](CO)[C@@H](O)[C@H](O)[C@H]2O)cc1` (some centres undefined) is higher in “activity, negative = inhibition” value: 0% [at 25.7 µM] for the first, 2.2% [at 25.7 µM] for the second.

First: O=C(/C=C/c1ccc(O)cc1)OC[C@H]1O[C@@H](OC(=O)/C=C/c2ccccc2)[C@H](O)[C@@H](O)[C@@H]1O
Second: COC(=O)C1=CO[C@@H](O[C@@H]2O[C@H](CO[C@@H]3O[C@H](COC(=O)/C=C/c4ccc(O)cc4)[C@@H](O)[C@H](O)[C@H]3O)[C@@H](O)[C@H](O)[C@H]2O)[C@@H]2C(CO)=CC[C@H]12
The “activity, negative = inhibition” value of the first is lower: 0.971% [at 25.7 µM] for the first, 2.88% [at 25.7 µM] for the second.

`C=CC1C(O[C@@H]2O[C@H](CO)[C@@H](O)[C@H](O)[C@H]2O)OC=C(C(=O)OC)C1Cc1nccc2c1[nH]c1ccccc12` (some centres undefined) and `COc1cc([C@H]2OC[C@]3(OC(C)=O)[C@@H](c4ccc(O[C@@H]5O[C@H](CO)[C@@H](O)[C@H](O)[C@H]5O)c(OC)c4)OC[C@H]23)ccc1O` are the same in “activity, negative = inhibition” value: 0% [at 25.7 µM] for the first, 0% [at 25.7 µM] for the second.

Compared with `CC1(C)C(=O)N2c3ccccc3[C@]3(CC(n4cnc5ccccc5c4=O)C(=O)O3)[C@H]2N1O` (some centres undefined), `COc1cc(/C=C/c2cc(O)cc(O[C@@H]3O[C@H](CO)[C@@H](O)[C@H](O)[C@H]3O)c2)ccc1O` is lower in “activity, negative = inhibition” value: 2.52% [at 25.7 µM] for the first, -8.15% [at 25.7 µM] for the second.

Compared with `CC1(C)CC[C@]2(C(=O)O)CC[C@]3(C)C(=CCC4[C@@]5(C)C[C@H](O)[C@H](O[C@@H]6OC[C@H](O)[C@H](O)[C@H]6O)[C@@](C)(CO)C5CC[C@]43C)[C@@H]2C1` (some centres undefined), `C[C@H]1[C@H](C)CC[C@]2(C(=O)O)CC[C@]3(C(=O)O)C(=CCC4[C@@]5(C)CC[C@H](O[C@@H]6O[C@H](C)[C@@H](O)[C@H](O)[C@H]6O)C(C)(C)C5CC[C@]43C)[C@H]12` (some centres undefined) is higher in “activity, negative = inhibition” value: -2.74% [at 25.7 µM] for the first, 3.03% [at 25.7 µM] for the second.

Compared with `C=C1[C@H]2CC[C@]3(O)[C@@](CC[C@@H]4[C@](C)(C(=O)O)CCC[C@]43C)(C2)[C@H]1OC(=O)/C(C)=C\C`, `CC(C)=CC/C=C(/C)[C@H]1CC[C@]2(C)[C@@H]1[C@H](O)CC1[C@@]3(C)CC[C@H](O)C(C)(C)[C@@H]3[C@@H](O[C@@H]3O[C@H](CO)[C@@H](O)[C@H](O)[C@H]3O[C@@H]3O[C@@H](C)[C@H](O)[C@@H](O)[C@H]3O)C[C@]12C` (some centres undefined) is lower in “activity, negative = inhibition” value: 3% [at 25.7 µM] for the first, 1.68% [at 25.7 µM] for the second.
